# An excerpt weighted towards active compounds, which were near 4.7% of everything screened.
# TRHR ag – TRH receptor (human) agonism | activation, % at 2 µM | AID 493084 | 0.18% of 360,000 active | P34981 | TRHR cells, calcium flux fluo-8, FDSS agonist mode; note: 0% is about no effect
# Target sequence (P34981 whole entry, looked up): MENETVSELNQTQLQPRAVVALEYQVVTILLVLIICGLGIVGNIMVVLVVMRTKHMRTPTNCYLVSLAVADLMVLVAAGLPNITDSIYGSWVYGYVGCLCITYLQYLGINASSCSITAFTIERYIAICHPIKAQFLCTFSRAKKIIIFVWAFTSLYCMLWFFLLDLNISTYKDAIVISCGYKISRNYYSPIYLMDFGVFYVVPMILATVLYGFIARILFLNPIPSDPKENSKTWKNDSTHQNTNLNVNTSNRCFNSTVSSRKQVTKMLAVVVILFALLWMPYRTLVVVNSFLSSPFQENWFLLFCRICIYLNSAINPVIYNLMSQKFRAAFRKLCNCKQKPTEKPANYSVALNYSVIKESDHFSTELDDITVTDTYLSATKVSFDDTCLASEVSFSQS
#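 Fluo-8-loaded TRHR cells; 10 s baseline, compound added, kinetic Ca2+ fluorescence read 1/s, agonist mode.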
# D1 antag – human D1 dopamine receptor antagonism; P21728; HEK293 TREx D1 cells, calcium flux, dopamine EC80; active compounds read low; activity change, negative = inhibition, % at 10 µM; 3.2% of 360,000 active; in the data active = activity change below about -30%; note: % is set by controls: 0 for no effect and ±100 for the full control effect
#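 Antagonism measured as reduced calcium response to an EC80 dopamine addition following 180 s compound pre-read; cells were inducible HEK293 Trex D1 plated overnight at 30 C, read kinetically at 1 cycle/sec.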
# TRHR PAM – TRH receptor (human) allosteric enhancement. P34981. TRHR cells, fluo-8 calcium fluorescence, EC20 TRH enhancement. enhancement, % at 2 µM. 0.66% of 360,000 active; in the data active = enhancement above about 30%; note: 0% is about no effect
#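 TRHR-expressing cells loaded with fluo-8 calcium dye were read kinetically (ex 480/em 530) during compound addition, then stimulated with an EC20 of TRH (10 nM final). Enhancement of the Gq-mediated intracellular calcium response was scored.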
# D1 PAM – potentiators of human D1 dopamine receptor. HEK293 TREx D1 cells, calcium flux, dopamine EC20 potentiation. potentiation, % at 10 µM. 0.036% of 360,000 active. AID 504651; in the data active = potentiation above about 30%; note: 0% is about no effect
# D1 agonist – agonists of human D1 dopamine receptor | P21728 | HEK293 T-REx D1 cells, calcium flux, agonist mode | activation, % at 2 µM | 1% of 360,000 active | AID 504660; note: 0% is about no effect
#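 Inducible HEK293 T-REx D1 cells, force-coupled to calcium signalling, were plated at 4000 cells/well with tetracycline and held overnight at 30 C. After no-wash calcium dye loading, compound-evoked calcium rise over 180 s flagged agonists.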
# Active calls of the source: *; · = not tested or not shown; ! = repeats disagree. Cut-off read from the data, not from the text of the source, unless noted: active = activation above about 30%; inactive = the rest.
SMILES,TRHR ag,D1 antag,TRHR PAM,D1 PAM,D1 agonist
Cc1ccc(CNC(=O)CCCn2c(=O)c3ccccc3n(Cc3ccccc3Cl)c2=O)cc1,-2,0,4,-2,2
NCc1nc2cccnc2n1Cc1ccccc1Cl,-1,-31*,-3,-2,0
CCN(CC)CCn1c(=O)n(-c2ccc(Cl)cc2)c(=O)c2c3c(sc21)CN(C)CC3,5,-2,1,-6,8
Cc1cccc(OCC(=O)Nc2ccc(Cl)c(-c3nc4ccccc4[nH]3)c2)c1,-1,-3,21,3,0
COc1cccc(CNC(=O)c2ccc(NC(=O)N3CCCCc4ccccc43)cc2)c1,0,0,-1,-2,1
O=C(Nc1nnc(-c2ccc3c(c2)CCCC3)o1)c1ccc(Cl)cc1Cl,5,-5,0,4,36*
O=[N+]([O-])c1cc(-c2nc(-c3ccccc3)no2)ccc1N1CCN(c2ccccc2)CC1,0,-25,-2,-2,-2
CC(C)NC(=O)c1ccc(Cn2c(=O)c3cccn3c3cccnc32)cc1,1,5,3,-2,1
CCOC(=O)c1sc2ncn(CC(=O)Nc3cccc(C)c3)c(=O)c2c1C,1,-35*,2,2,2
Cn1cc(CC(=O)NCCN2CCOCC2)c2ccccc21,0,-32*,-8,-9,3
N#C/C(=C(/O)c1ccc2c(c1)OCO2)c1nc2cc(C(F)(F)F)ccc2s1,-1,-41*,-6,-3,15
O=C(CNc1ccc2c(c1)OCO2)N/N=C\c1cn(Cc2ccc(F)cc2)c2ccccc12,-2,-41*,3,-4,3
CCN(Cc1cc2ccccc2[nH]c1=O)S(=O)(=O)c1ccc(OC)cc1,-1,-39*,-7,-7,6
CCOc1ccc(CCNC(=O)c2cccc(NC3=NC4CS(=O)(=O)CC4S3)c2)cc1OCC (stereo not drawn),0,-11,0,3,0
O=C(N/N=C/c1cccc(O)c1)N/N=C/c1cccc(O)c1,0,-8,11,10,1
COCCNC(=O)c1cccc(OC2CCN(Cc3ccc(C(C)C)cc3)CC2)c1,0,-6,-7,-16,6
CC1CCN(C(=O)CSc2n[nH]c(-c3cccs3)n2)CC1,-1,2,-1,13,4
Cc1ccc(C(=O)NCCC2=CCCCC2)cc1S(=O)(=O)N1CCCCC1,0,-8,4,-2,15
COc1ccccc1CNc1ncnc2onc(-c3ccc(F)cc3)c12,-1,-7,-1,1,0
COc1ccc(C(=O)C(CCC(CNC(C)(C)C)C(=O)c2ccc(OC)cc2)CNC(C)(C)C)cc1 (stereo not drawn),2,-37*,-10,-11,16
COc1cccc(-c2nnc(SCC(=O)N(C)C3CCCCC3)o2)c1,-1,-9,-5,0,-1
N#CC(C#N)=C(Nc1ccc(F)cc1)SCc1cccc(Br)c1,3,-42*,-5,-10,30
O=C(NCc1ccco1)c1c[nH]c2ccc(S(=O)(=O)Nc3ccc(F)cc3F)cc2c1=O,-1,19,20,-1,0
Cc1ccc(NC(=O)c2ccc(F)c(S(=O)(=O)NCCc3ccccc3)c2)cc1F,2,-30*,3,-1,12
Fc1cccc(CNCc2ccc3c(c2)OCO3)c1,0,6,13,2,2
SMILES,TRHR ag,D1 antag,TRHR PAM,D1 PAM,D1 agonist
COC(=O)c1ccc(-n2nnc(-c3nsc(NC(=O)c4ccc(Cl)cc4)n3)c2C)cc1,2,-55*,3,1,3
CC1CCN(C(=O)CSc2nnc(NC(=O)Nc3ccccc3)s2)CC1,0,·,-6,2,-3
NNC(=O)C=C1CCN(c2ncc(C(F)(F)F)cc2Cl)CC1,0,8,2,2,2
O=C(NCCCN1CCOCC1)c1cc(-c2ccc(Cl)c(Cl)c2)on1,1,-33*,-2,-1,24
O=c1c(N2CCN(c3cccc(Cl)c3)CC2)csc2ccccc12,0,-14,-9,-5,5
CCc1ccc(-n2c(=O)c3cccnc3n2CC(=O)NCc2ccc(F)cc2)cc1,1,-36*,-9,-6,7
CCOC(=O)N1CCN(Cc2nc3cc(NC(=O)c4ccc(F)cc4)ccc3n2C(C)C)CC1,-1,3,-3,-1,-1
CCCNC(=O)c1ccc2c(=O)c(O)c(-c3ccc(C)cc3)[nH]c2c1,4,-93*,-6,-9,6
Cc1onc(-c2ccccc2)c1C(=O)c1c[nH]c(C(=O)NCc2ccncc2)c1,0,-89*,1,-4,-1
CCOC(=O)c1cc(-c2ccccc2)n(CCC(=O)Nc2ccc(Cl)c(C(F)(F)F)c2)c1C,3,-8,-4,-2,26
Cc1nn(-c2ccccc2)c(Cl)c1/C=N/NC(N)=O,-1,-32*,-2,2,2
Cc1ccc(S(=O)(=O)Cc2ccc(C(=O)N3CCC(C(N)=O)CC3)o2)cc1,0,6,36*,3,2
Cc1ccccc1CN1C(=O)C(O)(CC(=O)c2ccccc2)c2cc(Cl)ccc21 (stereo not drawn),0,-12,-5,-3,4
CCOc1ccc(Nc2cc(C(=O)NCc3ccccc3Cl)c3ccccc3n2)cc1,0,-10,-3,2,-1
COc1ccc2ncc3c(-c4ccc(C)c(C)c4)nn(CC(=O)Nc4ccccc4)c3c2c1,0,-5,2,-3,3
N=c1oc2cc(O)ccc2cc1C(=O)Nc1ccccn1,5,14,31*,3,5
COc1ccc(NC(=O)c2nc(SCc3ccccc3F)ncc2Cl)cc1,1,-9,3,4,4
Cn1cc(SCC(=O)Nc2ccc3c(c2)OCCO3)c2ccccc21,-1,-39*,-2,-2,-1
COC(=O)c1sc(-c2ccc(C(C)(C)C)cc2)cc1NC(=O)COCC(=O)O,1,-39*,-24,-4,58*
CCOC(=O)c1cn(Cc2ccc(Br)cc2)nn1,0,8,36*,-6,7
COc1ccc(C2=C(Nc3ccccc3)c3ccccc3C2=O)cc1,-2,-35*,-12,-3,4
CCOC(=O)C1=C(C)Nc2ccccc2N=C1NC(=O)Cc1ccc(OC)cc1,0,-81*,-1,-5,1
CC(C)(C)OC(=O)N1CCC(c2c(C(=O)Nc3ccc4c(c3)OCCO4)cnn2-c2ccc(F)cc2F)CC1,0,-35*,23,3,3
Cc1cc(C)c(NC(=O)c2c(C)oc3c2C2=NCCN2C=N3)c(C)c1,-1,-2,-2,-2,0

# Screening data deposited in PubChem by National Center for Advancing Translational Sciences (NCATS).
